Compound activity deposited in PubChem by several laboratories.
Shown are actives, neighbours in structure and some others; about 1.2% of the full set was active somewhere.
UBC9 SUMO inh – inhibitors of in vitro SUMOylation cascade, primary screen, biochemical, HTRF, uHTS. SUMO-conjugating enzyme UBC9 (Homo sapiens), P63279. HTRF SUMOylation assay, SAE1/SAE2 + UBC9. inhibition, % at 35 µM. actives 0.36% (n = 290,000). AID 2006, 2009; in the data active = inhibition above about 50%, passing the limit was not always enough; inconclusive = no clear call, values can overlap the other calls
Target sequence (P63279 whole entry, looked up): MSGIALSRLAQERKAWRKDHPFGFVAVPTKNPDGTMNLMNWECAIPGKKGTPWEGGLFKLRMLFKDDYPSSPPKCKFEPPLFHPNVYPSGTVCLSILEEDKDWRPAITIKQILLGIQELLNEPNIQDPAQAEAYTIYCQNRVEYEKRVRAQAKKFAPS
PKD1 kinase inh – inhibitors of human PKD1 kinase, biochemical, fluorescence polarization | Serine/threonine-protein kinase D1 (Homo sapiens), Q15139 | inhibition, % (test concentration not listed) | AID 797, 2007 | actives 0.056% (n = 200,000) | PKD1 kinase fluorescence polarization assay; in the data active = inhibition above about 50%
FAS TE block – FAS thioesterase domain inhibitors, primary screen, biochemical, fluorescence intensity, uHTS. actives 0.67% (n = 360,000). inhibition, % at 15 µM. Fatty acid synthase (Homo sapiens), P49327. recombinant FAS-TE, OMFH fluorogenic substrate, fluorescence endpoint;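 active = compounds whose normalised, plate-corrected inhibition of enzyme fluorescence in the single-dose primary screen is 50% or more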;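 also: 0% = DMSO with enzyme and 100% = substrate without enzyme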
p97 ATPase inh – inhibitors of human p97 ATPase, primary screen, biochemical | Transitional endoplasmic reticulum ATPase (Homo sapiens), P55072 | recombinant p97 ATPase, Kinase-Glo ATP luminescence, 3 h | inhibition, % at 8 µM | actives 0.42% (n = 220,000) | AID 1481, 2009; in the data active = inhibition above about 15%;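 also: 0% = DMSO vehicle and 100% = wells lacking enzyme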
DTT redox prof – compounds producing H2O2 with reducing agent – biochemical, NIH compound library profiling, artefact control for MLSCN library redox annotation, primary screen; DTT-dependent redox cycling H2O2, phenol red/HRP absorbance; 100% = 100 µM peroxide control, 0% = buffer; activation, % at 10 µM; actives 0.03% (n = 200,000); AID 878, 2007;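 active = activation of at least 50% relative to the plate's high and low controls in the primary single-dose screen; inactive = activation below 50%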;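 also: compound incubated with DTT at 0.8 mM final as the reducing agent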
Furin inh – human furin inhibitors, primary screen, biochemical, fluorescence intensity; P09958; purified furin, fluorogenic substrate cleavage; inhibition, % at 20 µM or 30 µM; actives 0.061% (n = 220,000); in the data active = inhibition above about 25%
* = called active by the depositor; ? = inconclusive; · = not tested or not shown.

SMILES	UBC9 SUMO inh	PKD1 kinase inh	FAS TE block	p97 ATPase inh	DTT redox prof	Furin inh
CC(=O)Nc1ccc(NC(=O)C(C)NC(C)c2cccc3ccccc23)cc1 (configuration not stated)	11	·	3	·	·	·
COc1ccc(C(=O)c2ccc([N+](=O)[O-])cc2)cc1S(=O)(=O)N1CCC(C(=O)O)CC1	14	·	-2	·	·	·
Cc1nnc(SC(C)C(=O)NC2CCCCC2)[nH]c1=O (configuration not stated)	·	·	-6	·	·	·
CCOCC(=O)Nc1nc(C)cc(C)n1	69*	-1	-8	5	0	-4
O=C(Cn1cc(C(F)(F)F)ccc1=O)OCC(=O)c1ccc[nH]1	·	·	-8	·	·	·
Cc1oc(-c2ccc(Cl)cc2)cc1-c1nn2c(-c3ccoc3C)nnc2s1	60*	6	7	12	2	-13
Cc1ccc(-c2nc3ccccc3o2)cc1NC(=O)c1ccc2c(c1)OCO2	58*	-7	6	2	3	-20
CCOC(=O)C1(C)CCCN(C(=O)c2ccc(C#N)cc2)C1 (configuration not stated)	·	·	-8	·	·	·
CCN1CCS/C1=C/C=C/C1=[N+](CC)CCS1	0	-8	-13	3	0	38*
C[N+](=O)C1C(=O)Nc2ccccc21 (configuration not stated)	·	·	-3	·	·	·
NC(=O)CSc1nnc(-c2ccccc2F)n1C1CC1	9	·	-3	·	·	·
O=C(NCCC(=O)N1CCC2(CC1)NCCc1[nH]cnc12)c1cccc(Cl)c1	·	·	0	·	·	·
O=C(COC(=O)c1c2c(nc3ccccc13)/C(=C/c1cccc([N+](=O)[O-])c1)CCC2)NC1CCS(=O)(=O)C1 (configuration not stated)	17	7	14	1	1	-11
Cc1ccc(/C=C2\Oc3cc(OCC(=O)NN)ccc3C2=O)o1	59*	·	-8	·	·	·
C/C(=N\NC(=O)CNc1cccc2ccccc12)c1ccccc1	80*	4	2	0	1	-19
CC(=O)N[C@@H]1[C@@H](O)[C@@H]2OC(c3ccccc3)OC[C@H]2O[C@@H]1N=[N+]=[N-] (some centres not stated)	14	·	-4	·	·	·
CC(=O)c1ccc(NC(=O)c2ccc(C)c(S(=O)(=O)N3CCOCC3)c2)cc1	-1	·	1	·	·	·
O=C(Nc1ccc(Br)cc1)c1cc([N+](=O)[O-])cc([N+](=O)[O-])c1	-4	·	55*	·	·	·
CCOC(=O)c1csc(NC(=O)CCS(=O)(=O)c2ccc(Cl)cc2)n1	·	·	-8	·	·	·
CCOc1ccc(NC(=O)CN(C)C(=O)c2cccnc2Sc2ccc(C)c(C)c2)cc1OCC	-17	·	-1	·	·	·
O=C1NC[C@@H](Cc2ccc(O)cc2)N(CCc2cc(C(F)(F)F)cc(C(F)(F)F)c2)C1=O	·	·	-5	·	·	·
COc1cc(/C=C2\CCc3c2nc2ccccc2c3C(=O)O)cc(OC)c1OC	54*	·	0	2	·	-13
O=C1C=CN2CCCCC2CC1 (configuration not stated)	·	·	-12	·	·	·
Oc1c(Br)cc(/C=N/n2c(-c3ccccc3)n[nH]c2=S)c(Br)c1O	55*	·	·	·	·	·
COC(=O)c1cc2c(n1S(=O)(=O)c1ccc(C)cc1)C(=O)C(=O)c1[nH]cc(C(=O)OCc3ccccc3)c1-2	·	·	29	·	·	·
SMILES	UBC9 SUMO inh	PKD1 kinase inh	FAS TE block	p97 ATPase inh	DTT redox prof	Furin inh
COc1ccc(NC(=O)C2Cc3c(-c4cccc(F)c4)ccnc3O2)cc1OC (configuration not stated)	·	·	-2	·	·	·
CC(C)(C)OC(=O)NCCCC[C@H](NC(=O)c1[nH]cnc1C(=O)Nc1ccc(Cl)cc1)C(=O)OC(C)(C)C	-25	·	76*	·	·	-15
CN(CC(=O)Nc1ccc(Cl)c(C(F)(F)F)c1)C(=O)/C=C/c1cccs1	·	·	47	·	·	·
C=CCOn1c(=O)c(-c2ccc(C)cc2)[n+]([O-])c2ccccc21	10	·	-2	·	·	·
O=C(CCn1nc(-c2ccc(Cl)cc2)ccc1=O)N1CCN(c2ccccc2)CC1	-6	·	51*	·	·	·
Cc1cc(C)cc(NS(=O)(=O)CCCS(=O)(=O)Nc2cc(C)cc(C)c2)c1	·	·	20	·	·	·
CC(NC(=O)COC(=O)CN1C(=O)NC2(CCCC2)C1=O)c1ccc(F)cc1 (configuration not stated)	·	·	-5	·	·	·
CCCCN1Cc2c(nc3cc(-c4ccco4)[nH]n3c2=O)C1=O	92*	·	-2	5	·	-13
O=C(COc1ccc(Cl)cc1Cl)NC(=O)N1CCCCC1	11	-11	-4	-3	0	32*
O=C1CC(=C2c3ccccc3-c3ccccc32)C(=O)N1CCCCN1CCN(c2ccccc2)CC1	12	-1	16	0	0	28*
COc1ccc(-c2ccc(C(c3c(C)[nH][nH]c3=O)c3c(C)[nH][nH]c3=O)o2)c([N+](=O)[O-])c1	96	0	4	15*	-2	4
Cc1cc(C)c(C#N)c(Oc2ccc(O)cc2)n1	-35	5	-3	2	0	-1
Oc1ccc(/C=N/Nc2cc(N3CCCC3)nc(N3CCCC3)n2)cc1O	63*	19	-11	4	1	3
COc1ccc2nc(/C(C#N)=C\c3ccc(C(=O)O)cc3)[nH]c2c1	52*	-6	-20	9	-1	-24
Cc1oc(-c2cccs2)nc1CNC[C@H]1O[C@@H](n2cnc(C(N)=O)n2)[C@H](O)[C@@H]1O	·	·	-5	·	·	·
Cc1ccc([N+](=O)[O-])c(OCCCN2CCC(Cc3ccccc3)CC2)c1	·	·	15	·	·	·
Cc1ccccc1NC(=O)c1ccc(N/N=C/c2ccccc2O)c([N+](=O)[O-])c1	57*	7	-11	1	-3	-4
COc1ccc(-c2noc(C3CCCN(S(=O)(=O)c4cccc(Cl)c4)C3)n2)cc1OC (configuration not stated)	4	-7	47	7	0	-17
O=C1[C@H]2[C@@H](c3ccc(Cl)cc3)N3C(=O)N(c4cccc(Cl)c4)C(=O)[C@@]3(Cc3ccc(Cl)cc3)[C@H]2C(=O)N1C1CCCCC1	·	·	94*	·	·	·
CCOc1cc(/C=N/n2cnnc2)ccc1OCC(=O)Nc1ccccc1OC	-21	14	-5	1	4	-29
CCN(CC)C(=O)c1ccccc1NC(=O)c1cccc(S(=O)(=O)N(CC)CC)c1	5	-13	-6	2	0	-25
O=C1[C@H]2[C@@H](c3ccc(F)cc3)N3C(=O)N(c4ccc(Br)cc4)C(=O)[C@@]3(Cc3ccccc3)[C@H]2C(=O)N1C1CCCCC1	-13	·	92*	·	·	·
CC(=O)N=c1c(C#N)cc2c(=O)n3ccccc3nc2n1CCCOC(C)C	28	·	13	5	·	-72
CC1CCC(=NNS(=O)(=O)c2ccc([N+](=O)[O-])cc2)CC1 (configuration not stated)	·	·	58*	·	·	·
COc1cc(/C=C2/SC(=S)NC2=O)ccc1OS(=O)(=O)c1ccc(C)cc1	42	-9	57*	-2	0	-3
Cc1cc(N)ccc1N1CCCC1	41	-14	-21	17*	2	-34
COc1ccccc1NC(=O)c1cc(S(=O)(=O)N2CCOCC2)ccc1Cl	4	-3	-1	10	2	29*
COc1ccc(C(C)(NC(C)=O)c2nc(-c3ccc(F)c(Cl)c3)cs2)cc1 (configuration not stated)	·	·	22	·	·	·
